# This excerpt belongs to a sample that is enriched for the strongest signals.
# B1: MpL2 (Macrolepiota procera) (protein)
# chain: MSTQVSSGQTYKITNVKAGTVIRLSGEDNKSIIGYPYHSGKNQQWTFNWTGKAWTLRSASSGSYLGIEGTPADGTRLVAVNDPFEWHIWRDEANENAFRIFVPFTNYNLDLSGYGDTTPGTPVQLWWTWEGLHQTWTIDRP
# Tests used:
# Experiment in all cases: glycan array binding signal (z-score within array); higher = stronger binding
# Conditions in all cases: glycan notation: IUPAC condensed, linker removed; mutation: D22R
# GalNAc4S6S(b1-4)GlcNAc = target: GalNAc4S6S(b1-4)GlcNAc
# Method in brief: (§1)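 The Consortium for Functional Glycomics database supplied 3228 glycan arrays, of which those lacking an available protein sequence were dropped. The binding signal, a within-array Z-score, was averaged across arrays of the same protein sequence and across linkers. Negative scores can be read as non-binding.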
# GlcA(b1-6)Gal = target: GlcA(b1-6)Gal
# Method in brief: as §1
# [1] = target: GlcNAc(a1-4)Gal(b1-4)GlcNAc(b1-3)Gal(b1-4)GlcNAc(b1-3)Gal(b1-4)GlcNAc
# Method in brief: as §1
# GlcNAc(b1-3)Fuc = target: GlcNAc(b1-3)Fuc
# Method in brief: as §1
# GlcNAc(b1-3)Gal = target: GlcNAc(b1-3)Gal
# Method in brief: as §1
# [2] = target: GlcNAc(b1-3)Gal(b1-4)GlcNAc(b1-2)[GlcNAc(b1-3)Gal(b1-4)GlcNAc(b1-6)]Man(a1-6)[GlcNAc(b1-3)Gal(b1-4)GlcNAc(b1-2)Man(a1-3)]Man(b1-4)GlcNAc(b1-4)GlcNAc
# Method in brief: as §1
# [3] = target: GlcNAc(b1-3)Gal(b1-4)GlcNAc(b1-3)Gal(b1-4)GlcNAc(b1-3)Gal(b1-4)GlcNAc(b1-3)Gal(b1-4)GlcNAc(b1-2)[GlcNAc(b1-3)Gal(b1-4)GlcNAc(b1-3)Gal(b1-4)GlcNAc(b1-3)Gal(b1-4)GlcNAc(b1-3)Gal(b1-4)GlcNAc(b1-6)]Man(a1-6)[GlcNAc(b1-3)Gal(b1-4)GlcNAc(b1-3)Gal(b1-4)GlcNAc(b1-3)Gal(b1-4)GlcNAc(b1-3)Gal(b1-4)GlcNAc(b1-2)Man(a1-3)]Man(b1-4)GlcNAc(b1-4)[Fuc(a1-6)]GlcNAc
# Method in brief: as §1
# [4] = target: GlcNAc(b1-3)Gal(b1-4)GlcNAc(b1-6)[GlcNAc(b1-3)]Gal(b1-4)GlcNAc
# Method in brief: as §1
# GlcNAc(b1-3)GalNAc = target: GlcNAc(b1-3)GalNAc
# Method in brief: as §1
# [5] = target: GlcNAc(b1-4)[GlcNAc(b1-6)]GalNAc
# Method in brief: as §1
# [6] = target: GlcNAc(b1-6)Gal(b1-4)GlcNAc
# Method in brief: as §1
# [7] = target: Neu5Ac(a2-3)Gal(b1-3)GlcNAc(b1-2)Man(a1-3)[GlcNAc(b1-4)][Neu5Ac(a2-3)Gal(b1-3)GlcNAc(b1-2)Man(a1-6)]Man(b1-4)GlcNAc(b1-4)GlcNAc
# Method in brief: as §1
# [8] = target: Neu5Ac(a2-3)Gal(b1-3)[Neu5Ac(a2-6)]GlcNAc(b1-3)[Fuc(a1-3)[Gal(b1-4)]GlcNAc(b1-6)]Gal(b1-4)Glc
# Method in brief: as §1
# [9] = target: Neu5Ac(a2-3)Gal(b1-3)]Neu5Ac(a2-3)Gal(b1-4)]GlcNAc
# Method in brief: as §1
# [10] = target: Neu5Ac(a2-3)Gal(b1-4)GlcNAc(b1-2)[Neu5Ac(a2-3)Gal(b1-4)GlcNAc(b1-4)]Man(a1-3)[GlcNAc(b1-4)][Neu5Ac(a2-3)Gal(b1-4)GlcNAc(b1-4)Man(a1-6)]Man(b1-4)GlcNAc(b1-4)GlcNAc
# Method in brief: as §1
# [11] = target: Neu5Ac(a2-3)Gal(b1-4)GlcNAc(b1-3)Gal(b1-4)[Fuc(a1-3)]GlcNAc
# Method in brief: as §1
# [12] = target: Neu5Ac(a2-3)Gal(b1-4)[Fuc(a1-3)]GlcNAc(b1-3)Gal(b1-4)[Fuc(a1-3)]GlcNAc(b1-3)Gal(b1-4)[Fuc(a1-3)]GlcNAc
# Method in brief: as §1
# [13] = target: Neu5Ac(a2-6)Gal(b1-4)GlcNAc(b1-2)Man
# Method in brief: as §1
# [14] = target: Neu5Ac(a2-6)Gal(b1-4)GlcNAc(b1-3)Gal(b1-3)GlcNAc
# Method in brief: as §1
# [15] = target: Neu5Ac(a2-6)Gal(b1-4)GlcNAc(b1-3)Gal(b1-4)GlcNAc(b1-3)Gal(b1-4)GlcNAc(b1-2)Man(a1-3)[Neu5Ac(a2-6)Gal(b1-4)GlcNAc(b1-3)Gal(b1-4)GlcNAc(b1-3)Gal(b1-4)GlcNAc(b1-2)Man(a1-6)]GalNAc
# Method in brief: as §1
# [16] = target: Neu5Ac(a2-6)Gal(b1-4)GlcNAc(b1-3)Gal(b1-4)GlcNAc(b1-3)[Neu5Ac(a2-6)Gal(b1-4)GlcNAc(b1-3)Gal(b1-4)GlcNAc(b1-6)]GalNAc
# Method in brief: as §1
# [17] = target: Neu5Ac(a2-6)Gal(b1-4)GlcNAc(b1-3)GalNAc
# Method in brief: as §1
# [18] = target: Neu5Ac(a2-6)Gal(b1-4)GlcNAc(b1-6)[Gal(b1-3)]GalNAc
# Method in brief: as §1
# Neu5Ac(a2-6)GalNAc = target: Neu5Ac(a2-6)GalNAc
# Method in brief: as §1
# [19] = target: Neu5Ac(a2-8)Neu5Ac(a2-8)Neu5Ac(a2-3)[GalNAc(b1-4)]Gal(b1-4)Glc
# Method in brief: as §1
# [20] = target: Neu5Ac(b2-6)Gal(b1-4)GlcNAc
# Method in brief: as §1
binder,measurement,setting,value
B1,glycan array binding signal (z-score),GalNAc4S6S(b1-4)GlcNAc,-0.021
same,glycan array binding signal (z-score),GlcA(b1-6)Gal,9.35
same,glycan array binding signal (z-score),[1],-0.264
same,glycan array binding signal (z-score),GlcNAc(b1-3)Fuc,0.069
same,glycan array binding signal (z-score),GlcNAc(b1-3)Gal,-0.201
same,glycan array binding signal (z-score),[2],1.11
same,glycan array binding signal (z-score),[3],0.58
same,glycan array binding signal (z-score),[4],-0.264
same,glycan array binding signal (z-score),GlcNAc(b1-3)GalNAc,-0.361
same,glycan array binding signal (z-score),[5],-0.082
same,glycan array binding signal (z-score),[6],-0.168
same,glycan array binding signal (z-score),[7],0.519
same,glycan array binding signal (z-score),[8],0.292
same,glycan array binding signal (z-score),[9],-0.346
same,glycan array binding signal (z-score),[10],-0.638
same,glycan array binding signal (z-score),[11],-0.58
same,glycan array binding signal (z-score),[12],-0.574
same,glycan array binding signal (z-score),[13],-0.185
same,glycan array binding signal (z-score),[14],0.558
same,glycan array binding signal (z-score),[15],2.64
same,glycan array binding signal (z-score),[16],2.97
same,glycan array binding signal (z-score),[17],-0.516
same,glycan array binding signal (z-score),[18],-0.069
same,glycan array binding signal (z-score),Neu5Ac(a2-6)GalNAc,-0.42
same,glycan array binding signal (z-score),[19],0.163
same,glycan array binding signal (z-score),[20],0.011
